Rows were chosen to be rich in hits. Some 2.4% of all compounds tested hit in one or more screens of this group.
S1P4 agonist – activates the human S1P4 receptor | O95977 | S1P4-expressing cell line, agonist reporter assay | activation, % at 4.98 µM | 220,000 tested, 0.35% active | AID 1509; in the data active = activation above about 11%;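 also: 0% = DMSO vehicle and 100% = reference agonist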
S1P4 antagonist – human S1P4 receptor antagonism | O95977 | AID 1510 | 220,000 tested, 0.26% active | inhibition, % at 4.98 µM | S1P4-expressing cells, antagonist mode, reporter read-out; in the data active = inhibition above about 29%;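 also: 0% = wells stimulated with agonist and 100% = vehicle wells without agonist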
EP2 modulator – modulates human prostaglandin E2 receptor EP2 signaling; P43116; EP2-expressing cells, cAMP HTRF FRET, PGE2 co-stimulation; induction, % at 25 µM; 260,000 tested, 0.83% active; AID 940;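 active = compounds whose cAMP rise, as percent of the full-agonist control response, exceeds 60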;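 also: rat C6 glioma line stably carrying human EP2 under a CMV promoter; the protocol text gives 20 µM as final concentration; 100% = response of wells given 1 µM PGE2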
Target sequence (P43116 whole entry, looked up): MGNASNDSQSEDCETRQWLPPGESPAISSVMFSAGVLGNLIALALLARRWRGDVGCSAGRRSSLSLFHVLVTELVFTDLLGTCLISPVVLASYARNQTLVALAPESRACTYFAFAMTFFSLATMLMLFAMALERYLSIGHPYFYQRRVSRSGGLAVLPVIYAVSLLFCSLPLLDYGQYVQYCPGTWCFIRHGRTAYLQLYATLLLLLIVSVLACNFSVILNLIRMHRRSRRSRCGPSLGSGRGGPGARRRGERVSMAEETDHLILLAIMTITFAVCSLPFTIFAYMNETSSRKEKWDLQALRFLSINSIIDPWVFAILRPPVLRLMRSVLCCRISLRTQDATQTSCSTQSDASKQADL
Insulin prom inh – TRM-6 insulin promoter activity inhibition; TRM-6 cells (human fetal islet line), insulin promoter-eGFP reporter, imaging; reporter expression induced with tamoxifen; inhibition, % at 2 µM; 130,000 tested, 0.9% active;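 active = inhibition above the mean plus 3 SD, with well images judged a real hit on visual review, cut at about 60% in these data, passing the limit was not always enough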
PGE2 EP2 inh – inhibitors of human EP2 prostaglandin E2 receptor; P43116; C6 glioma cells expressing human EP2, cAMP TR-FRET; cells stimulated with saturating PGE2; inhibition, % at 25 µM; 260,000 tested, 0.52% active; AID 1422;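 active = percent inhibition above 40 after rounding to a whole number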;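 also: rat C6 glioma host cells with rolipram phosphodiesterase inhibitor present; the protocol text gives 20 µM as final concentration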
S1P3 antagonist – blocks the human S1P3 receptor; 170,000 tested, 0.27% active; CHO S1P3 NFAT-BLA reporter, FRET fluorescence, antagonist mode; inhibition, % at 4.98 µM; AID 485;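 active = inhibition above the plate cutoff, the mean inhibition of test wells on that plate plus 3 SD, cut at about 28% in these data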;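 also: cells challenged with S1P at its EC80 of 0.8 µM; blue over green emission ratio from cleaved BLA substrate after 4 h stimulation; 0% = S1P-stimulated wells and 100% = unstimulated DMSO-only wells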
Target sequence (Q99500 whole entry, looked up): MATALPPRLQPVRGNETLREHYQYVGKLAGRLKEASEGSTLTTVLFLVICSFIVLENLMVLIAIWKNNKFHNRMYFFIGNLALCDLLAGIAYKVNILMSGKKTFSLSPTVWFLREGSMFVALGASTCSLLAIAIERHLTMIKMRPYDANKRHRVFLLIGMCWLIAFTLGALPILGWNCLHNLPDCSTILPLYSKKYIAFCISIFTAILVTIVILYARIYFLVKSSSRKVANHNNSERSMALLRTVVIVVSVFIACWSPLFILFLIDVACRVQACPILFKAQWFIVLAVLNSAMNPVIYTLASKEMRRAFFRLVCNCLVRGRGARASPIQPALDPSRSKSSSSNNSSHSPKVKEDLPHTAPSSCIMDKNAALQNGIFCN
EP2 cAMP induct – human EP2 receptor cAMP induction, negative in counter-screens; shares compounds with EP2 modulator; C6 glioma EP2 cells, cAMP HTRF induction; plus low (about EC15) PGE2 agonist; calls only at 20 µM (by protocol); 1,300 tested, 47% active;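 active = cAMP induction above 50% in the main assay while under 30% in all four parallel counter assays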;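 also: rat C6 glioma cells stably expressing human EP2 receptor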
S1P4 agonist cf – confirmation of human S1P4 receptor agonists; shares compounds with S1P4 agonist; S1P4 agonist cell-based reporter assay; activation, % at 4.98 µM; 740 tested, 7% active; AID 1523; in the data active = activation above about 12%;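 also: 0% = vehicle and 100% = full reference agonist response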
S1P1 agonist – counter-screen for S1P4 agonists: agonists of human S1P1; shares compounds with S1P4 agonist; S1P1 agonist cell-based assay, activation; activation, % at 4.98 µM; 740 tested, 4% active; AID 1563; in the data active = activation above about 21%;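 also: 0% = vehicle wells and 100% = reference agonist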
S1P4 antag cf – human S1P4 antagonism, confirmation | inhibition, % at 4.98 µM | 520 tested, 71% active | shares compounds with S1P4 antagonist | S1P4-expressing cell line, antagonist mode, reporter read-out | AID 1524; in the data active = inhibition above about 30%
S1P1 antagonist – blocks human S1P1, counter-screen for S1P4 antagonists; inhibition, % at 4.98 µM; AID 1564; 520 tested, 37% active; cell-based S1P1 antagonist counterscreen, inhibition; shares compounds with S1P4 antagonist; in the data active = inhibition above about 40%;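 also: receptor stimulated with S1P near its EC80; 0% = agonist stimulated wells and 100% = vehicle only wells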
* hit, by the source's call; i = inactive; · = no result given; + = active, no number; ! = not confirmed by another sample.

SMILES | S1P4 agonist | S1P4 antagonist | EP2 modulator | Insulin prom inh | PGE2 EP2 inh | S1P3 antagonist | EP2 cAMP induct | others
COc1ccc(C)cc1NC(=O)C(Sc1nnnn1C)c1ccccc1 (stereo unspecified) | -1 | -4 | 26 | · | 5 | -1 | ·
OC1(c2ccc(Br)cc2)CN(c2ccccc2)C2=[N+]1CCS2 (stereo unspecified) | 0 | 30* | 75* | · | 14 | -5 | + | S1P4 antag cf=8;S1P1 antagonist=2
COC(=O)C1CCN(C(=O)COc2ccc(Cl)cc2)CC1 | 3 | -8 | 7 | -306 | 7 | 3 | ·
O=S(=O)(c1cccc(C(F)(F)F)c1)N1c2ccccc2-n2cccc2[C@H]1c1cccnc1 | · | · | 52 | · | 37 | · | +
CC(C)C(=O)Nc1nnc(CCN2CCCCC2)s1 | 1 | 5 | -12 | -25 | 5 | · | ·
CC(C)CCC(C)N=Cc1c(O)n(Cc2ccccc2)c(=O)c2ccccc12 (stereo unspecified) | 2 | -6 | 40 | 46 | 5 | · | ·
C=CCn1c(N)nc2c1c(=O)n(C)c(=O)n2C | · | · | -77 | · | 8 | · | ·
Cc1ccc(CNc2nc3c(c(=O)[nH]c(=O)n3C)n2CCO)cc1 | · | · | -13 | · | 11 | · | ·
Cn1c(=O)[nH]c(=O)c2c1nc(CN1CCN(c3cccc(Cl)c3)CC1)n2CCCc1ccccc1 | 0 | -15 | 70* | · | 6 | 2 | +
CC(=O)n1c2ccccc2c2ccccc21 | 1 | 5 | 44 | -9 | 3 | · | ·
c1ccc(Cn2nnc3c(N4CCCC4)ncnc32)cc1 | 1 | -2 | -6 | -50 | 12 | -7 | ·
NC(N)=Nc1nc(CSCC/C(N)=N/S(N)(=O)=O)cs1 | 3 | -18 | 10 | -19 | 12 | -8 | i
O=C(Nc1nccs1)C1CC2CCC1C2 (stereo unspecified) | 0 | -7 | -4 | 14 | 6 | · | ·
O=C1CC(c2ccccc2)=Nc2ccccc2N1 | -1 | -4 | -3 | 0 | 9 | · | ·
CC1CN(C(=O)c2ccccc2Nc2ccc(SC(F)F)cc2)CC(C)O1 (stereo unspecified) | 1 | -14 | 8 | -25 | 8 | 11 | ·
COc1ccc(N/N=C(/C#N)S(=O)(=O)c2nsc(C)c2C#N)cc1 | 0 | -6 | -2 | -18 | 14 | · | ·
Cc1cc(C)c2[nH]c(=O)c(C(c3nnnn3C3CCCC3)N3CCN(C)CC3)cc2c1 (stereo unspecified) | · | · | -12 | · | 15 | · | ·
Cc1cc(C)c(C#N)c(Oc2ccccc2Br)n1 | 2 | -13 | 70* | · | 10 | -1 | i
CN(C)C(/C=C/Nc1ccc(Br)cc1)=C(C#N)C#N | -1 | 2 | -45 | · | 2 | -7 | ·
O=C(Nc1ccccc1)Nc1cc(Cl)cc(Cl)c1 | -3 | 26 | -59 | 41 | 28 | · | ·
CCCCc1nc(N2CCOCC2)c(C#N)c2c1CCCC2 | -1 | 1 | 79* | · | 11 | · | i
CSc1nc2c(c(=O)n(C)c(=O)n2C)n1Cc1cccc2ccccc12 | · | · | 38 | · | 6 | · | ·
O=C(Cc1ccc(Cl)cc1)NCCN1CCC(O)(c2ccc(F)cc2)CC1 | · | · | -31 | · | 15 | · | ·
COc1cccc2[nH]c3c(N4CCC(C)CC4)ncnc3c12 | 1 | 7 | 80* | · | 6 | 3 | +
O=c1[nH]c2ccc(Cl)cc2c(-c2ccccc2)c1N1CCN(c2ccccn2)CC1 | -2 | 6 | 73* | 16 | 7 | -13 | i
SMILES | S1P4 agonist | S1P4 antagonist | EP2 modulator | Insulin prom inh | PGE2 EP2 inh | S1P3 antagonist | EP2 cAMP induct | others
COc1ccc(-c2nnn(C3CCN(C(=O)c4ccn[nH]4)CC3)n2)cc1 | · | · | -33 | · | · | · | ·
Cc1sc(NC(=O)CN(Cc2ccc(F)cc2)C(=O)C2CC2)c(C(N)=O)c1C | · | · | -6 | · | 7 | · | ·
CCC1Oc2nc(SC)nnc2-c2ccccc2N1C(=O)c1ccccc1 (stereo unspecified) | -2 | 10 | -4 | 8 | 13 | -14 | ·
CCCOc1ccc(/C=N/Nc2ccc(C(=O)O)cc2)c(OCCC)c1 | 12* | 13 | 88* | · | 15 | -5 | + | S1P4 agonist cf=-1;S1P1 agonist=-2
CCn1nnc(NC(=O)COc2ccc(C(C)C)cc2)n1 | · | · | 12 | · | 8 | · | ·
CC(=O)Nc1ccc(-n2c(C)nc(=O)c(-c3ccccc3)c2C)cc1 | 1 | -2 | 23 | 7 | 12 | 1 | ·
CCCC(=O)O[C@H]1C[C@@H](C)N(C(=O)c2ccccc2)c2ccc(C)cc21 | 1 | -12 | 76* | -10 | 6 | · | i
CC(C)(C)c1cc(CN2CCCCC2)cc(C(C)(C)C)c1O | -4 | -10 | 23 | 54 | 6 | · | ·
CCN(CC)C(=O)CN(c1cc2c(cc1OC)oc1ccccc12)S(=O)(=O)c1ccc(C)cc1 | 1 | -9 | 91* | 13 | 5 | · | i
O=C(Nc1ccccc1N1CCCC1)c1cc2ccccc2o1 | 1 | -9 | 91* | -42 | · | -8 | +
COc1cc(CN2CCC(C(=O)N3CCN(c4ccccc4F)CC3)CC2)cc(OC)c1OC | 2 | -10 | 79* | 4 | 10 | 8 | i
CCc1nnc(NC(=O)C=C(C)C)s1 | -2 | -14 | 22 | -119 | 13 | · | ·
CC(C)(C)CC(C)(C)c1ccc(O)c(CN2CCN(CCC#N)CC2)c1 | 1 | -5 | 34 | -7 | 6 | · | ·
O=C(Nc1ccccc1N1CCCCC1)c1ccc(Cl)c([N+](=O)[O-])c1 | -1 | -3 | 59 | · | 8 | -11 | +
COc1cccc(N2CCN(S(=O)(=O)c3ccc4nc(-c5ccccc5)[nH]c4c3)CC2)c1 | -1 | -8 | -51 | 7 | 18 | 23 | ·
COc1cc(S(=O)(=O)N(Cc2cccnc2)Cc2ccco2)ccc1-n1cnnn1 | 0 | -2 | 79*! | 31 | 10 | -14 | i
Cc1cc(SC(C)C(=O)O)nc2ccccc12 (stereo unspecified) | 2 | -22 | 68* | 43 | 12 | -2 | i
O=C(Nc1ccc2c(c1)OCO2)C1CCN(C(=O)NC2CCCCC2)CC1 | · | · | 10 | · | 17 | · | ·
COc1ccc(CN2CCc3nc(N4CCC(C)CC4)[nH]c(=O)c3C2)cc1 | · | · | -9 | · | 6 | · | ·

Source: PubChem BioAssay
